# In PubChem BioAssay (NCATS):
# Records with an inconclusive call do not appear. A call without a number means that no potency is given here. Active and inactive are the calls of the source. Calls follow the shape of the dose curve; as a rule, active = well fitted curve in the direction sought with a large enough effect; inconclusive = small, poorly fitted or top-dose-only effect, or another doubt; inactive = no such curve, though single readings can be large; an effect the other way counts as inactive or inconclusive.
# Key:
# [1] = system: Nanoluciferase (engineered Oplophorus gracilirostris luciferase); experiment: Primary Nanoluciferase (NLuc) qHTS assay for identification of artifact compounds. (AID 1845222);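 also: NLuc secreted into diluted conditioned medium of S16 cells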
# Outline: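 qHTS format, against NLuc in S16 cell-conditioned medium. Nano-Glo substrate 1:100 was added after 15 min at room temperature. Luminescence was taken after a further 5 min.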
# [2] = Primary redox qHTS assay for identification of artifact compounds. (AID 1845223)
# Outline: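 Redox-cycling detection via DTT (250 uM final) oxidation coupled to Amplex Red (25 uM)/HRP (250 mU/mL) in HBSS. 15 min preincubation plus 30 min after DTT, room temperature. Ex/Em 525/598 nm; 4-parameter Hill fit against DMSO and 10 uM DA3003.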
# [3] = Quantitative High-Throughput drug screen in 47 multiple myeloma cell lines against the NCATS MIPE library collection: FR4_PLB cell viability assay (AID 1918924; also: nearly all actives have a fitted effect of over 35% in size; also: potency is read from the fitted curve at half-maximal effect)
# Outline: (§1)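 Steps: seed 500 cells per well; pin-transfer MIPE 4.0 library; incubate 48 h at 37C, 5% CO2, humidified; add CellTiter-Glo, 5 min room temperature; read luminescence.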
# [4] = Quantitative High-Throughput drug screen in 47 multiple myeloma cell lines against the NCATS MIPE library collection: AMO1_DSMZ cell viability assay (AID 1918927; also: nearly all actives have a fitted effect of over 30% in size; also: potency is read from the fitted curve at half-maximal effect)
# Outline: (§2)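 We plated 500 myeloma cells per well, pinned in MIPE 4.0 compounds, and incubated for 48 hours at 37C. ATP was then quantified with CellTiter-Glo, with DMSO and media-only wells defining 100% and 0%.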
# [5] = Quantitative High-Throughput drug screen in 47 multiple myeloma cell lines against the NCATS MIPE library collection: ARD_JJKsccE7 cell viability assay (AID 1918929; also: potency is read from the fitted curve at half-maximal effect)
# Outline: as §2
# [6] = Quantitative High-Throughput drug screen in 47 multiple myeloma cell lines against the NCATS MIPE library collection: Karpas620_DSMZ cell viability assay (AID 1918959); also: nearly all actives have a fitted effect of over 30% in size; also: potency is read from the fitted curve at half-maximal effect
# Outline: as §1
# [7] = Quantitative High-Throughput drug screen in 47 multiple myeloma cell lines against the NCATS MIPE library collection: KMM1_JCRB cell viability assay (AID 1918960); also: nearly all actives have a fitted effect of over 30% in size; also: potency is read from the fitted curve at half-maximal effect
# Outline: (§3)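 Each line was plated at 500 cells/well and treated 48 h with library drugs. Viability came from CellTiter-Glo luminescence relative to DMSO and cell-free medium controls.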
# [8] = Quantitative High-Throughput drug screen in 47 multiple myeloma cell lines against the NCATS MIPE library collection: JIM1_ECACC cell viability assay (AID 1918964; also: potency is read from the fitted curve at half-maximal effect)
# Outline: as §2
# [9] = Quantitative High-Throughput drug screen in 47 multiple myeloma cell lines against the NCATS MIPE library collection: INA6_PLB cell viability assay (AID 1918965; also: nearly all actives have a fitted effect of over 55% in size; also: potency is read from the fitted curve at half-maximal effect)
# Outline: (§4)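 CellTiter-Glo luminescence (ATP) after 48 h compound exposure, 37C/5% CO2; 500 cells/well; MIPE 4.0 approved/investigational drugs pinned in; DMSO = 100%, media only = 0% viability.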
# [10] = Quantitative High-Throughput drug screen in 47 multiple myeloma cell lines against the NCATS MIPE library collection: JJN3_DSMZ cell viability assay (AID 1918966; also: nearly all actives have a fitted effect of over 50% in size; also: potency is read from the fitted curve at half-maximal effect)
# Outline: as §2
# [11] = Quantitative High-Throughput drug screen in 47 multiple myeloma cell lines against the NCATS MIPE library collection: H1112_PLB cell viability assay (AID 1918967; also: nearly all actives have a fitted effect of over 30% in size; also: potency is read from the fitted curve at half-maximal effect)
# Outline: as §2
# [12] = Quantitative High-Throughput drug screen in 47 multiple myeloma cell lines against the NCATS MIPE library collection: KMS27_JCRB cell viability assay (AID 1918970); also: nearly all actives have a fitted effect of over 30% in size; also: potency is read from the fitted curve at half-maximal effect
# Outline: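 Luminescent ATP read-out (CellTiter-Glo, 5 min at room temperature) after 48 h compound exposure of 500 KMS27_JCRB cells per well; DMSO wells define full viability and media-only wells zero.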
# [13] = Quantitative High-Throughput drug screen in 47 multiple myeloma cell lines against the NCATS MIPE library collection: EJM_DSMZ cell viability assay (AID 1918926; also: nearly all actives have a fitted effect of over 30% in size)
# Outline: as §2
# [14] = Quantitative High-Throughput drug screen in 47 multiple myeloma cell lines against the NCATS MIPE library collection: ARP1_JJKsccF8 cell viability assay (AID 1918928; also: nearly all actives have a fitted effect of over 40% in size)
# Outline: as §3
# [15] = Quantitative High-Throughput drug screen in 47 multiple myeloma cell lines against the NCATS MIPE library collection: JIM3_ECACC cell viability assay (AID 1918963; also: nearly all actives have a fitted effect of over 35% in size)
# Outline: as §1
# [16] = Quantitative High-Throughput drug screen in 47 multiple myeloma cell lines against the NCATS MIPE library collection: KMS12BM_JCRB cell viability assay (AID 1918971); also: nearly all actives have a fitted effect of over 35% in size
# Outline: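 Viability readout: CellTiter-Glo luminescence following 5 min room-temperature incubation with reagent. Prior exposure: 48 h, 37C, humidified 5% CO2, 500 cells per well.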
# [17] = Quantitative High-Throughput drug screen in 47 multiple myeloma cell lines against the NCATS MIPE library collection: Delta47_JCRB cell viability assay (AID 1918925; also: nearly all actives have a fitted effect of over 45% in size; also: potency is read from the fitted curve at half-maximal effect)
# Outline: as §2
# [18] = Quantitative High-Throughput drug screen in 47 multiple myeloma cell lines against the NCATS MIPE library collection: Karpas417_ECACC cell viability assay (AID 1918961); conditions: Karpas417 myeloma viability, CellTiter-Glo ATP luminescence, 48 h; viability (% of DMSO): at 45.8 µM (top of the series); also: potency is read from the fitted curve at half-maximal effect
# Outline: as §4
# [19] = Quantitative High-Throughput drug screen in 47 multiple myeloma cell lines against the NCATS MIPE library collection: Karpas25_ECACC cell viability assay (AID 1918968; also: nearly all actives have a fitted effect of over 35% in size)
# Outline: as §2
# [20] = Quantitative High-Throughput drug screen in 47 multiple myeloma cell lines against the NCATS MIPE library collection: KHM11_PLB cell viability assay (AID 1918962); also: nearly all actives have a fitted effect of over 35% in size
# Outline: as §1
compound,measurement,setting,value
COc1ccc(N(C(=O)Oc2c(C)cccc2C)c2ccnc(Nc3ccc(N4CCN(C)CC4)cc3)n2)c(OC)c1,outcome,[1],inactive
same,outcome,[2],inactive
same,Potency,[3],2.64 µM (active)
same,Potency,[4],1.48 µM (active)
same,Potency,[5],7.43 µM (active)
same,Potency,[6],2.64 µM (active)
same,Potency,[7],2.96 µM (active)
same,Potency,[8],2.64 µM (active)
same,Potency,[9],1.48 µM (active)
same,Potency,[10],18.7 µM (active)
same,Potency,[11],0.372 µM (active)
same,Potency,[12],2.96 µM (active)
O=C(O)CNC(=O)c1c(O)c2ccccc2n(Cc2ccccc2)c1=O,outcome,[1],inactive
same,outcome,[2],inactive
same,Potency,[3],inactive
same,Potency,[13],inactive
same,Potency,[4],inactive
same,Potency,[14],inactive
same,Potency,[5],inactive
same,Potency,[6],inactive
same,Potency,[7],inactive
same,Potency,[15],inactive
same,Potency,[8],inactive
same,Potency,[11],inactive
same,Potency,[12],inactive
same,Potency,[16],inactive
O=C(N[C@@H](COc1ccc2[nH]c(=O)[nH]c2c1)c1ccccc1)c1cccn(Cc2ccc(F)c(F)c2)c1=O,outcome,[1],inactive
same,outcome,[2],inactive
same,Potency,[4],18.7 µM (active)
same,Potency,[5],18.7 µM (active)
same,Potency,[7],18.7 µM (active)
same,Potency,[12],20.9 µM (active)
CCNC(=O)CC1N=C(c2ccc(Cl)cc2)c2cc(OC)ccc2-n2c(C)nnc21 (centres undefined),outcome,[1],inactive
same,outcome,[2],inactive
same,Potency,[17],6.62 µM (active)
same,Potency,[4],10.5 µM (active)
same,Potency,[18],4.18 µM (active)
same,Potency,[8],16.6 µM (active)
same,Potency,[9],6.62 µM (active)
Cc1nc(-c2ccc(-c3ccc(C(=O)N4CCc5cc6c(cc54)C4(CCN(C)CC4)CO6)cc3)c(C)c2)no1,Potency,[3],inactive
same,Potency,[13],inactive
same,Potency,[4],inactive
same,Potency,[14],inactive
same,Potency,[6],inactive
same,Potency,[7],inactive
same,Potency,[15],inactive
same,Potency,[11],inactive
same,Potency,[12],inactive
same,Potency,[16],inactive
C[C@@H]1[C@H](O)[C@@H](C)C=CC=CCCC=CC=CC=CC=C[C@H](O[C@H]2O[C@@H](C)[C@H](O)[C@@H](N)[C@@H]2O)CC2O[C@](O)(C[C@@H](O)[C@H](O)CC[C@@H](O)C[C@@H](O)C[C@@H](O)CC(=O)O[C@H]1C)C[C@H](O)[C@H]2C(=O)O,Potency,[3],inactive
same,Potency,[13],inactive
same,Potency,[4],inactive
same,Potency,[14],inactive
same,Potency,[6],inactive
same,Potency,[7],inactive
same,Potency,[15],inactive
same,Potency,[8],inactive
same,Potency,[10],inactive
same,Potency,[11],inactive
same,Potency,[19],inactive
same,Potency,[12],inactive
NC1CC1c1ccccc1 (centres undefined),Potency,[3],inactive
same,Potency,[17],inactive
same,Potency,[4],inactive
same,Potency,[14],inactive
same,Potency,[6],inactive
same,Potency,[7],inactive
same,Potency,[20],inactive
same,Potency,[15],inactive
same,Potency,[9],inactive
same,Potency,[11],inactive
same,Potency,[19],inactive
same,Potency,[12],inactive
CSCC[C@@H](NC(=O)[C@@H](Cc1ccccc1)NC(=O)CNC(=O)CNC(=O)[C@@H](N)Cc1ccc(O)cc1)C(=O)O,Potency,[3],inactive
same,Potency,[13],inactive
same,Potency,[4],inactive
same,Potency,[14],inactive
same,Potency,[7],inactive
same,viability (% of DMSO),[18],132% (active)
same,Potency,[20],inactive
same,Potency,[15],inactive
same,Potency,[9],inactive
same,Potency,[11],inactive
same,Potency,[12],inactive
